In PubChem BioAssay:
“And” between values parts separate entries of the source, which are not always exact repeats. Equal values may be shown once. The source made the active and inactive calls.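 The calls were made as follows, unless noted: active = thallium flux through the channel raised or lowered by more than 3 SD from vehicle-only wells, actives on both sides; inactive = the rest.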

Experiments:
[1] = liver-stage malaria parasite growth inhibition, primary screen, cell-based, HepG2, luciferase luminescence, HepG2 viability (AID 624349; in the data active = parasite load remaining mostly below about 12%, no sharp cut-off; inactive = mostly above about 10%;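 also: 100% = mean of DMSO negative control wells on the same plate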); settings: P. berghei liver stage in HepG2, luciferase luminescence, concentration not given here; parasite load remaining: stronger effect = lower value; viability: measured here: HepG2 viability without parasites
[2] = Cy5 fluorescence interference with SSB-bound oligo, artefact control for HCV NS3 helicase inhibitor project, biochemical, NIH Clinical Collection, E. coli SSB (AID 743268; call rule not given here)
[3] = test system: Hepatitis C virus NS3 helicase; assay: HCV NS3 helicase inhibitors, primary screen, biochemical, fluorescence polarization, NIH Clinical Collection (AID 743270; call rule not given here); settings: NS3 helicase binding to Cy5-dT15 DNA, stronger effect = higher value, concentration not given here
[4] = target: Single-stranded DNA-binding protein (Escherichia coli (strain K12)) (UniProt P0AGE0); assay: E. coli SSB displacement from DNA, counter-screen for HCV NS3 helicase inhibitor project, biochemical, fluorescence polarization, NIH Clinical Collection (AID 743271; in the data active = inhibition above about 28%); settings: stronger effect = higher value, concentration not given here
[5] = fluorescence interference in NS3h assay format, artefact control for HCV NS3 helicase inhibitor project, biochemical, NIH Clinical Collection (AID 743272; call rule not given here;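 also: HCV NS3 helicase with a Cy5 labelled single stranded DNA probe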); settings: fluorescence interference counterscreen, stronger effect = lower value
[6] = modulation of C. elegans fzo-1 (AID 1259413; call rule not given here;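 also: fzo-1 mutant C. elegans worms in liquid wells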); settings: C. elegans fzo-1 modulator screen, mean read-out; stronger effect = higher value
[7] = sensitizers of A549 cells to miR-34 induction, primary screen, imaging, A549 dox-inducible miR-34, nuclei and caspase counts (AID 1347080;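 active = compounds whose cell count with miR-34 switched on is under 0.7 times the count with it off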); settings: A549 miR-34 inducible, Hoechst nuclei count, 48 h
[8] = survival rescue of mitochondrial mutant cells in low glucose, primary screen, MELAS cybrids, Rieske KO mouse fibroblasts, CellTiter-Glo (AID 1508586;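 active = mean z-score across replicates of 1.96 or higher in either the MELAS or the Rieske mutant cell line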;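 also: z relative to plate mean and SD of compound and empty wells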)
[9] = viability rescue of complex I mutant cybrids, primary screen, cell-based, galactose medium, ATP luminescence (AID 1645843;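 active = z-score of at least 1.8 in each of two replicates, scored against plate mean and spread of sample wells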;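 also: positive z means more ATP and so rescue of galactose-driven cybrid death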); settings: complex I mutant cybrid cells, 72 h, stronger effect = higher value
F380Y = assay: modulators of BK channel variants, profiling panel, selectivity assay, cell-based, U2OS BacMam, thallium flux, beta subunits (AID 1259406); settings: at 30 µM;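 also: initial slope of Thallos dye fluorescence rise after thallium is added; log ratio against the mean of 0.3% DMSO vehicle wells on the same plate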
F380Y/beta1 = assay: as above; settings: at 30 µM
F380Y/beta2Delta = assay: as above; settings: at 30 µM
F380Y/beta4 = assay: as above; settings: at 30 µM
[10] = target: Calcium-activated potassium channel subunit alpha-1 (Homo sapiens) + Leucine-rich repeat-containing protein 26 (Homo sapiens) (UniProt Q12791+Q2I0M4); assay: as above; settings: F380Y/Slo1WT/gamma1, at 30 µM
Sequence of Calcium-activated potassium channel subunit alpha-1 (Homo sapiens) + Leucine-rich repeat-containing protein 26 (Homo sapiens) (Q2I0M4 whole entry, looked up, one chain of several): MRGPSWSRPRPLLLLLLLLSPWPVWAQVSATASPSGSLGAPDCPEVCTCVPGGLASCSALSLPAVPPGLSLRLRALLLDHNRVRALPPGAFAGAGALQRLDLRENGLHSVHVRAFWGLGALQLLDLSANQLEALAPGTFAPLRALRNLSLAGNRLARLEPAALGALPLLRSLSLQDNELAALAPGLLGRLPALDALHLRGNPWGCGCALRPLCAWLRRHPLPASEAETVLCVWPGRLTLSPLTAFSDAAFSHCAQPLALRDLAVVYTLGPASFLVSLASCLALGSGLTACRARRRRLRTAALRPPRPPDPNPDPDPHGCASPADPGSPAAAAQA

R275C = assay: as above; settings: at 30 µM
R275C/beta1 = assay: as above; settings: at 30 µM
R275C/beta2Delta = assay: as above; settings: at 30 µM
R275C/beta4 = assay: as above; settings: at 30 µM
R275C/Slo1WT/beta2 = assay: as above; settings: at 30 µM
[11] = test system: Neuropilin-2 / VEGF-C interaction (human); assay: inhibitors of NRP2–VEGF-C binding, biochemical, microplate binding format, z-score (AID 743281; call rule not given here); settings: microplate NRP2/VEGF-C binding assay; stronger effect = lower value
[12] = stronger effect = lower value, cell number ratio, induced over uninduced
[13] = measured here: relative caspase fold change +Dox/-Dox
[14] = measured here: total cells with miR-34 induction, stronger effect = lower value
[15] = measured here: total cells without miR-34 induction
[16] = MELAS cybrid survival, CellTiter-Glo 48 h, stronger effect = higher value
[17] = Rieske KO mouse fibroblast survival, CellTiter-Glo 72 h

O=C(NC(CO)C(O)c1ccc([N+](=O)[O-])cc1)C(Cl)Cl (stereo not given)
0.499: z-score [8, 17]
87.3%: viability [1]
active: fluorescence ratio [2] 0.1
inactive: parasite load remaining [1] 48.8% | inhibition [3] -4.09% | inhibition [4] 4.1% | fluorescence ratio [5] 1.03 | mean signal [6] 263 | fold change [7, 12] 0.967 and 0.86 | z-score [8, 16] -0.304 | z-score [9] 0.48 | log fold change Tl+ flux (F380Y) -0.0332 | log fold change Tl+ flux (F380Y/beta1) 0.0194 | log fold change Tl+ flux (F380Y/beta2Delta) -0.0071 | log fold change Tl+ flux (F380Y/beta4) 0.000156 | log fold change Tl+ flux [10] 0.0379 | log fold change Tl+ flux (R275C) -0.0175 | log fold change Tl+ flux (R275C/beta1) -0.0341 | log fold change Tl+ flux (R275C/beta2Delta) -0.00719 | log fold change Tl+ flux (R275C/beta4) 0.0483 | log fold change Tl+ flux (R275C/Slo1WT/beta2) 0.0603
1.3 and 1.21: fold change [7, 13]
7910 and 8980: cell count [7, 15]
7650 and 7730: cell count [7, 14]

COc1cc(C[C@@H](CO)[C@H](CO)Cc2ccc(O)c(OC)c2)ccc1O
77.7%: viability [1]
inactive: parasite load remaining [1] 74.6% | fluorescence ratio [2] 0.93 | inhibition [3] -1.09% | inhibition [4] 3.54% | fluorescence ratio [5] 0.88 | z-score [11] 0.125 | mean signal [6] 248 | log fold change Tl+ flux (F380Y) 0.00354 | log fold change Tl+ flux (F380Y/beta1) 0.0295 | log fold change Tl+ flux (F380Y/beta2Delta) 0.0145 | log fold change Tl+ flux (F380Y/beta4) 0.00227 | log fold change Tl+ flux [10] 0.0262 | log fold change Tl+ flux (R275C) -0.00612 | log fold change Tl+ flux (R275C/beta1) -0.00624 | log fold change Tl+ flux (R275C/beta2Delta) -0.0204 | log fold change Tl+ flux (R275C/beta4) -0.0506 | log fold change Tl+ flux (R275C/Slo1WT/beta2) 0.0317

CN1CCC[C@H]1c1cccnc1
1.38 and 3.3: fold change [7, 13]
11100 and 11800: cell count [7, 14]
92.8% and 95.3% and 105%: viability [1]
11100 and 13400: cell count [7, 15]
inactive: parasite load remaining [1] 58.8% and 68.1% and 77.4% | fluorescence ratio [2] 1.1 | inhibition [3] -3.18% | inhibition [4] -0.48% | fluorescence ratio [5] 0.97 | mean signal [6] 289 | fold change [7, 12] 1 and 0.879 | z-score [9] 1.02 | log fold change Tl+ flux (F380Y) 0.0275 | log fold change Tl+ flux (F380Y/beta1) 0.0102 | log fold change Tl+ flux (F380Y/beta2Delta) 0.027 | log fold change Tl+ flux (F380Y/beta4) 0.0603 | log fold change Tl+ flux [10] -0.0145 | log fold change Tl+ flux (R275C) 0.033 | log fold change Tl+ flux (R275C/beta1) 0.0044 | log fold change Tl+ flux (R275C/beta2Delta) 0.0329 | log fold change Tl+ flux (R275C/beta4) -0.0173 | log fold change Tl+ flux (R275C/Slo1WT/beta2) -0.00315

Nc1nc(Cl)nc2c1ncn2[C@H]1C[C@H](O)[C@@H](CO)O1
inactive: parasite load remaining [1] 10.3% | fluorescence ratio [2] 1.02 | inhibition [3] -1.09% | inhibition [4] -3.54% | fluorescence ratio [5] 0.99 | z-score [11] -0.302 | mean signal [6] 237 | log fold change Tl+ flux (F380Y) -0.0268 | log fold change Tl+ flux (F380Y/beta1) -0.0427 | log fold change Tl+ flux (F380Y/beta2Delta) -0.00452 | log fold change Tl+ flux (F380Y/beta4) -0.0201 | log fold change Tl+ flux [10] -0.0394 | log fold change Tl+ flux (R275C) 0.0195 | log fold change Tl+ flux (R275C/beta1) 0.022 | log fold change Tl+ flux (R275C/beta2Delta) 0.0372 | log fold change Tl+ flux (R275C/beta4) 0.000993 | log fold change Tl+ flux (R275C/Slo1WT/beta2) 0.0197
71.4%: viability [1]
1.38: z-score [8, 16]
3.04: z-score [8, 17]

CCOC(=O)[C@@H](CCc1ccccc1)N[C@@H](C)C(=O)N1CCC[C@H]1C(=O)O
11500: cell count [7, 15]
0.517: fold change [7, 13]
inactive: parasite load remaining [1] 41.4% | fluorescence ratio [2] 1.05 | inhibition [3] -10.4% | inhibition [4] -0.48% | fluorescence ratio [5] 1 | mean signal [6] 237 | fold change [7, 12] 0.958 | z-score [9] 0.835 | log fold change Tl+ flux (F380Y) 0.0242 | log fold change Tl+ flux (F380Y/beta1) 0.0697 | log fold change Tl+ flux (F380Y/beta2Delta) 0.00383 | log fold change Tl+ flux (F380Y/beta4) 0.0422 | log fold change Tl+ flux [10] 0.023 | log fold change Tl+ flux (R275C) 0.0223 | log fold change Tl+ flux (R275C/beta1) -0.00857 | log fold change Tl+ flux (R275C/beta2Delta) -0.00135 | log fold change Tl+ flux (R275C/beta4) -0.0226 | log fold change Tl+ flux (R275C/Slo1WT/beta2) -0.0503
11000: cell count [7, 14]
126%: viability [1]

CCC(CO)NCCNC(CC)CO (stereo not given)
10600 and 8610: cell count [7, 15]
10400 and 7770: cell count [7, 14]
-0.177: z-score [8, 17]
1.98 and 0.647: fold change [7, 13]
inactive: parasite load remaining [1] 78.1% | fluorescence ratio [2] 1.1 | inhibition [3] -5.91% | inhibition [4] -2% | fluorescence ratio [5] 1.03 | mean signal [6] 252 | fold change [7, 12] 0.98 and 0.902 | z-score [8, 16] -0.216 | z-score [9] 0.45 | log fold change Tl+ flux (F380Y) -0.0102 | log fold change Tl+ flux (F380Y/beta1) -0.0572 | log fold change Tl+ flux (F380Y/beta2Delta) 0.024 | log fold change Tl+ flux (F380Y/beta4) -0.00313 | log fold change Tl+ flux [10] -0.00134 | log fold change Tl+ flux (R275C) 0.00482 | log fold change Tl+ flux (R275C/beta1) -0.0497 | log fold change Tl+ flux (R275C/beta2Delta) 0.000295 | log fold change Tl+ flux (R275C/beta4) -0.0366 | log fold change Tl+ flux (R275C/Slo1WT/beta2) 0.0123
129%: viability [1]

CCCCc1nc(Cl)c(CO)n1Cc1ccc(-c2ccccc2-c2nnn[nH]2)cc1
-1.13: z-score [8, 17]
10300 and 10400: cell count [7, 15]
9420 and 8200: cell count [7, 14]
2.6 and 1.84: fold change [7, 13]
inactive: parasite load remaining [1] 81.8% and 40.5% | fluorescence ratio [2] 1.01 | inhibition [3] -1.19% | inhibition [4] 2.21% | fluorescence ratio [5] 0.93 | z-score [11] -0.132 | mean signal [6] 250 | fold change [7, 12] 0.917 and 0.788 | z-score [8, 16] -0.447 | z-score [9] 0.965 and 0.025 | log fold change Tl+ flux (F380Y) -0.0174 | log fold change Tl+ flux (F380Y/beta1) 0.0224 | log fold change Tl+ flux (F380Y/beta2Delta) -0.000818 | log fold change Tl+ flux (F380Y/beta4) 0.0154 | log fold change Tl+ flux [10] 0.0245 | log fold change Tl+ flux (R275C) -0.0209 | log fold change Tl+ flux (R275C/beta1) 0.00988 | log fold change Tl+ flux (R275C/beta2Delta) 0.0215 | log fold change Tl+ flux (R275C/beta4) 0.039 | log fold change Tl+ flux (R275C/Slo1WT/beta2) -0.0136
76.8% and 103%: viability [1]
